Screening data deposited in PubChem by several laboratories.
This is a sample that favours compounds with a hit; in the whole collection about 3.1% have one here.
CF NFkB inh = inhibitors of PAF-induced NF-kB signaling, primary screen, cell-based, GFP fluorescence, uHTS | KKLEB NF-kB-GFP reporter, GFP fluorescence overnight | inhibition, % at 5 µM | 0.86% of 360,000 active | AID 588850, 2011;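 active = at least 50% inhibition at 5 µM, scaled per plate between neutral and stimulator controls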;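 also: PAF is a Pseudomonas aeruginosa culture filtrate used as stimulus; plate controls were PAF-stimulated DMSO wells for no effect and unstimulated DMSO wells for full effect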
HIF-2a block = HIF-2a reporter inhibitors, primary screen, luminescence, 786-0 RCC cells | AID 624352, 2012 | 0.72% of 360,000 active | inhibition, % at 18.8 µM | 786-0 RCC cells HIF-2a reporter, luciferase luminescence, overnight;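 active = inhibition of the luminescence signal of 40% or more relative to plate controls, in a single-dose primary screen at 18.75 µM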
ABHD5-PLIN5 inh = ABHD5-PLIN5 interaction inhibitors, primary screen, cell lysate, split luciferase complementation, luminescence | Perilipin-5 (Homo sapiens) + 1-acylglycerol-3-phosphate O-acyltransferase ABHD5 (Homo … | Split G. princeps luciferase complementation, 4 h | inhibition, % at 4 µM | 0.78% of 360,000 active;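 active = inhibition above the mean inhibition across every tested compound plus 3 SD, cut at about 22% in these data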;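 also: 0% = DMSO only wells and the 100% control is not disclosed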
Target sequence (Q00G26 whole entry, looked up): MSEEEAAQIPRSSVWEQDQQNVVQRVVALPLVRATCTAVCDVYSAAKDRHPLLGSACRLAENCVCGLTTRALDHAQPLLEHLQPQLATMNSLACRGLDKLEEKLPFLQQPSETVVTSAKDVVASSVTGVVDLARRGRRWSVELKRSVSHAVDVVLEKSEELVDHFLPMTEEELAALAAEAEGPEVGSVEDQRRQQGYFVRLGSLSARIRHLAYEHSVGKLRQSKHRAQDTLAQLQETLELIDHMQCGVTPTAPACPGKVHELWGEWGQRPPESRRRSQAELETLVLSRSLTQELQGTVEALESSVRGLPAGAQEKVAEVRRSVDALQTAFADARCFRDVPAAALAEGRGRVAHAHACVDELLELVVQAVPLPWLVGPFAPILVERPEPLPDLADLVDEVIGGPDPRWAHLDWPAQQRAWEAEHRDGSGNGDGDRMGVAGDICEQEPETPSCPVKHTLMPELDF
Target sequence (Q8WTS1 whole entry, looked up): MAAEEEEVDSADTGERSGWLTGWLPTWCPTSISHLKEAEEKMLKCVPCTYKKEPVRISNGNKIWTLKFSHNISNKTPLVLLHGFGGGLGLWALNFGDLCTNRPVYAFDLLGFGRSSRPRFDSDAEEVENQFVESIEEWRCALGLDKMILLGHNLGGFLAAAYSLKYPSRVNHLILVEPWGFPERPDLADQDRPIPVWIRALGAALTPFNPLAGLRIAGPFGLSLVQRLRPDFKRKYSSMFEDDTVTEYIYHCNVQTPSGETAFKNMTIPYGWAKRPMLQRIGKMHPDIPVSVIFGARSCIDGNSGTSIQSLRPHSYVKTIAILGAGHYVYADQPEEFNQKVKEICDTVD
TRPM1 prom inh = inhibitors of MITF-dependent TRPM1 promoter reporter, primary screen, cell-based, SK-MEL-5, single point, luciferase; SK-MEL-5 TRPM1 promoter luciferase, 24 h; inhibition, % at 12.5 µM; 0.83% of 330,000 active; AID 488899, 2010;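 active = mean inhibition across replicates of 60% or more, whatever share of single replicates reaches that level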
Peg3 promoter = Peg3 promoter-driven luciferase inhibitors, primary screen, cell-based, HeLa, luciferase luminescence; AID 588405, 2011; 1.7% of 360,000 active; HeLa PEG-Prom luciferase reporter, overnight; inhibition, % at 20 µM;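 active = inhibition of at least 50% at 20 µM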
KKLEB cytotox = cytotoxicity in KKLEB CF airway cells, primary screen, cytotoxicity control for CF NF-kB inhibitor project, cell-based, uHTS, fluorescence assay plates; activity change (cytotoxicity), % at 5 µM; 0.36% of 360,000 active; KKLEB CF airway cells viability, ATPlite luminescence, overnight; stronger effect = lower value; cells stimulated with P. aeruginosa culture filtrate;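 active = corrected activity change at or below -50% at 5 µM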
Numbers without * were called inactive; . = not tested or not shown.

SMILES	CF NFkB inh	HIF-2a block	ABHD5-PLIN5 inh	TRPM1 prom inh	Peg3 promoter	KKLEB cytotox
CCCN1C/C(=C/c2ccc3c(c2)OCO3)C(=O)/C(=C/c2ccc3c(c2)OCO3)C1	-39	89*	12	84*	107*	14
CCOC(=O)c1cc([N+](=O)[O-])sc1NC(=O)c1ccc(S(=O)(=O)N2CC3(C)CC2CC(C)(C)C3)cc1 (centres undefined)	48	1	0	76*	46	-42
Cc1ccc(NS(=O)(=O)c2ccc(-c3csc(C)n3)s2)c(C)c1	1	23	-8	10	-8	-4
CC1=C/C(=N\OS(=O)(=O)c2ccccc2)C(C(C)C)=CC1=O	4	29	21	10	96*	10
NCC(c1ccccc1Cl)c1c[nH]c2ccccc12 (centres undefined)	-1	25	-1	14	7	-4
Nc1ccc(Cc2ccc(N)c(O)c2)cc1O	-2	15	6	-10	0	-8
Cc1cccc(OCCCC(=O)NNC(=O)c2ccccn2)c1	13	8	2	8	23	6
O=C(Nc1ccc(S(=O)(=O)N2CCOCC2)cc1)c1ccc([N+](=O)[O-])s1	42	1	3	84*	41	3
CCCCCCOc1ccc(/C(C)=N/NC2=NCCN2)cc1[N+](=O)[O-]	-2	-154	8	34	111*	-8
Cc1ccccc1-c1nc(SCc2cccnc2)c2c(=O)n(C)c(=O)n(C)c2n1	2	11	-5	5	64*	0
FC(F)(F)c1cc(CCN2CCNC[C@H]2Cc2cccc3ccccc23)cc(C(F)(F)F)c1	-7	8	1	10	101*	-42
O=C(O)C1CCN(Cc2cccnc2)CC1	-2	5	-1	10	17	1
CCCc1nc(SCc2cccnc2)c2c(=O)n(C)c(=O)n(C)c2n1	12	5	9	-5	15	1
Cc1cc(/C=C\c2ccc3cc(N(C)C)ccc3[n+]2C)c(C)n1-c1ccccc1	-37	28	26*	101*	64*	-14
COc1ccc(NC2CCCN(C(=O)CCC3=NNC(=O)CC3)C2)cc1 (centres undefined)	-31	13	-8	-3	14	12
Cc1ccc(NC(=O)CN2CCN(C(=O)c3ccco3)CC2)cc1	-4	14	-4	-6	3	-3
C=C(C)[C@@H]1CC[C@]2(C(=O)O)CC[C@]3(C)C(CCC4[C@@]5(C)CC[C@H](O)C(C)(C)C5CC[C@]43C)C12 (some centres undefined)	79*	2	1	.	90*	-76*
COc1ccc(/C=N/NC(=O)C(=O)/C=C2\NC3(CCCC3)Cc3ccccc32)cc1	3	9	6	-9	31	-5
CC(=O)Nc1cccc(C(=O)/C=C/c2ccc(N(C)C)cc2)c1	3	-217	13	-30	-251	-18
CC1(C(=O)NS(=O)(=O)c2ccccc2)CCN1C(=O)c1ccccc1CCc1ccccc1 (centres undefined)	10	14	-2	.	5	5
CCN(CC)c1ccc(-c2nn3c(-c4ccccc4OC)nnc3s2)cc1	53*	27	-3	49	22	-48
COc1ccc(CN2CCN(Cc3cccc(F)c3)CC2)cc1OC	16	19	3	13	13	-8
COc1cc(-c2cc(NC=O)c3ncc(-c4ccc(C(C)=O)cc4)n3c2)cc(OC)c1OC	16	27	-4	.	57*	-18
FC(F)(F)c1ccccc1-n1c(-c2ccco2)n[nH]c1=S	2	-6	-6	1	-8	5
COc1ccc(C2CC(c3ccccc3)=NN2C(=O)COC(=O)c2cnc(Cl)c(Cl)c2)cc1 (centres undefined)	13	2	-4	11	99*	-7
SMILES	CF NFkB inh	HIF-2a block	ABHD5-PLIN5 inh	TRPM1 prom inh	Peg3 promoter	KKLEB cytotox
NC(=S)NN=C1CSSC1	70*	-1	-18	.	44	3
COc1ccc(-c2ccc(C#N)c(SCC(=O)Nc3sc4c(c3C#N)CCC4)n2)cc1OC	35	2	1	-38	75*	-35
COc1ccc(CN(C)C[C@@H]2OCCCC[C@H](C)Oc3ccc(NC(=O)Nc4ccc(F)cc4)cc3C(=O)N([C@H](C)CO)C[C@H]2C)cc1	-2	-19	2	.	74*	-10
Cc1nc2c(c(C)nn2-c2ccccc2)c(C)c1CCC(=O)Nc1ccc(CN2CCCC2)cc1	32	23	18	-6	55*	-5
Cc1nnsc1C(=O)N/N=C/c1ccccc1	-14	5	-5	-1	-13	-4
CC(CN(C)Cc1ccccc1)OC(=O)c1cccc(F)c1 (centres undefined)	0	9	4	8	6	-2
O=C(N/N=C\c1ccc(Cl)s1)c1ccc(Cn2cccn2)o1	1	-16	1	-12	-17	-7
CCOc1ccc(CC(=O)Nc2ccc(NC(=O)c3ccco3)cc2)cc1OCC	4	-9	1	1	-3	2
COc1ccc(-c2cc3ccc(OC(C)C(=O)O)cc3oc2=O)cc1 (centres undefined)	-8	-16	22*	-4	-7	7
O=C(Nc1ccccc1O)N1c2ccccc2Sc2ccccc21	-7	15	0	-2	0	11
Cc1ccc(N=C2C(=O)Nc3ccccc32)cc1	0	11	-5	7	6	16
COc1ccc(NC(=O)COC(=O)c2ccc(OCc3ccccc3Cl)c(OC)c2)c(OC)c1	61*	-51	-4	-19	-8	-75*
Cc1ccc(NC(=O)N2CCCCC2)cc1[N+](=O)[O-]	-35	-42	8	12	-27	3
C(=C\c1sc(Nc2ccccc2)n[n+]1-c1ccccc1)/c1ccccc1	-11	-100	-4	79*	101*	0
O=C(CCl)c1ccc(Cc2ncc(C(F)(F)F)cc2Cl)s1	1	12	-1	22	61*	-15
Cc1cccc(N2CCN(C(=O)Cn3sc4nc(C)cc(C)c4c3=O)CC2C)c1 (centres undefined)	0	16	82*	9	26	1
CO/N=C/CC(=O)c1cnc(-c2ccccc2)s1	14	-14	-3	-8	-5	-2
CCOC(=O)C(=O)Nc1ncc(Cl)s1	-4	7	5	-3	-1	-7
O=C(NC(c1ccc(Cl)cc1)c1c(O)ccc2ccccc12)c1ccccc1 (centres undefined)	64*	20	-5	19	58*	-62*
